Bioassay records deposited in PubChem by National Center for Advancing Translational Sciences (NCATS).
Sampled rows, rich in hits. Any-hit rate of the full collection: about 7.9%.
HT1080 IDH1KD tx: kills HT-1080 cells with IDH1 knockdown; HT-1080 IDH1 knockdown viability, ATP luminescence, 48 h; Potency, µM (top dose mostly 46.1 µM), without a hit: top-dose activity, negative = toxicity, actives largely listed as cytotoxic; 2% of 360,000 active; AID 686971;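 note: 0% = DMSO wells and -100% = cell-free medium wells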
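After a 2 h attachment period, IDH1KD HT-1080 cells took pin-transferred compound for 48 h at 37 °C; ATP-based luminescence after 10 min room-temperature reagent incubation reported viability.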
MCF10A rerep: DNA re-replication induction in MCF 10a cells; MCF 10A DNA re-replication, Hoechst nuclear intensity, 48 h; Potency, µM (titrated, usually from 46.1 µM), without a hit: at the highest dose activity, positive = re-replication, actives largely listed as activators; AID 624296; 2.9% of 350,000 active; note: % of control where 0% means no effect; nearly all actives have a fitted effect of over 50% in size
KB-V1 cytotox: KB-V1 MDR subline cytotoxicity. KB-V1 MDR cells viability, CellTiter-Glo, 72 h. AID 1347076. Potency, µM (top dose mostly 46.1 µM), usual class: cytotoxic. 3.4% of 400,000 active; note: % is set by controls: 0 for no effect and ±100 for the full control effect; nearly all actives have a fitted effect of over 60% in size
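Readout: CellTiter-Glo luminescence, 10 min after addition. Cells: KB-V1 MDR subline, 72 h at 37 degrees C with compound. Analysis: corrected, normalized data fitted to concentration-effect curves.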
KB-3-1 cytotox: KB-3-1 parental cell cytotoxicity | KB-3-1 viability, CellTiter-Glo ATP luminescence, 72 h | Potency, µM (doses to about 46.1 µM), hits mostly cytotoxic | 1.4% of 400,000 active | AID 1347075; note: % is set by controls: 0 for no effect and ±100 for the full control effect; nearly all actives have a fitted effect of over 60% in size
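Here the drug-naive KB-3-1 line serves as comparator for MDR sub-line selectivity; cells received compound titrations, 72 h at 37 °C, then CellTiter-Glo readout.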
HT1080-NT tox: kills 2HG-producing HT-1080-NT fibrosarcoma cells | HT-1080-NT fibrosarcoma viability, CellTiter-Glo ATP luminescence, 48 h | Potency, µM (titrated, usually from 46.1 µM), for inactives: at the top dose activity, negative = less viability, usual class: cytotoxic | 1.6% of 360,000 active | AID 686970;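 note: NT is the 2HG producing partner of a matched IDH1 knockdown line; 0% = DMSO-treated cells and -100% = media-only wells without cells; nearly all actives have a fitted effect of over 55% in size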
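Viability by CellTiter-Glo luminescence after 48 h compound exposure at 37C of HT-1080-NT cells (750/well, RPMI, 5% FBS). % activity scaled between DMSO wells and medium-only wells, then curve-fitted and categorized by curve class.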
SW480 rerep: inducers of DNA re-replication in SW480 colon cancer cells | SW480 DNA re-replication, Hoechst DNA content imaging, 48 h | Potency, µM (highest dose often 46.1 µM), for inactives: at the top dose re-replication activation, actives largely listed as activators | 1.8% of 340,000 active | AID 624297; note: % of control where 0% means no effect; nearly all actives have a fitted effect of over 55% in size
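Quantitative HTS format with DMSO vehicle controls; 48 hr drug incubation at 37 C, then 40 min Hoechst staining and scanning imager measurement at 405 nm excitation.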
* = called active by the depositor; i = inactive; ? = inconclusive; . = no result shown; [ ] = another dose, or the depositor's remark. Calls come from the whole dose curve; as a rule, active = well fitted curve in the direction sought with a large enough effect; inconclusive = small, poorly fitted or top-dose-only effect, or another doubt; inactive = no such curve, though single readings can be large; an effect the other way counts as inactive or inconclusive. Potency is the fitted concentration of half-maximal effect.

SMILES	HT1080 IDH1KD tx	MCF10A rerep	KB-V1 cytotox	KB-3-1 cytotox	HT1080-NT tox	SW480 rerep
COCCCNC(=O)CCCn1c(=O)c2ccccc2n(CC(=O)Nc2ccc(C)cc2Cl)c1=O	.	.	i	i	.	.
Cc1c(C(C)C)c(=O)n(-c2ccc(S(=O)(=O)NCc3ccccc3)cc2)n1C	?	26%	2.6µM*	?	?	-8%
Cc1onc(-c2c(F)cccc2Cl)c1C(=O)Nc1cccc(Cn2cccn2)c1	7%	-8%	21µM*	i	8%	4%
CN(C)C(CNC(=O)c1ccc(-c2ccccc2)cc1)c1ccccc1 (centres undefined)	16µM*	14%	i	i	16µM*	?
O=C(CN1C(=O)c2ccccc2C1=O)Nc1cccc2cccnc12	4%	4%	i	i	-1%	-8%
CCOC(=O)c1[nH]c(C)c(CCC(=O)N2CCN(c3ccc(OC)cc3)CC2)c1C	.	.	i	i	.	.
COC(=O)[C@@]12C[C@@H](CC(=O)NCc3cccc4ccccc34)C(=O)N(Cc3ccccc3)C1=CCC(C)(C)C2	?	.	21µM*	?	?	.
Cc1ccc(-c2csc(NC(=O)C[n+]3cc(-c4ccc(C)cc4)n4c3CCC4)n2)cc1	16µM*	?	i	?	?	-5%
CCOC(=O)c1ccccc1NS(=O)(=O)c1ccc(OCC)cc1	2.2µM*	13µM*	?	?	7.1µM*	12µM*
Fc1cccc(Cl)c1CSc1ccc(-c2cccnc2)nn1	1%	23µM*	i	i	1%	12%
Cc1c(C(=O)NCc2ccccn2)oc2ccccc12	-9%	-8%	i	i	9%[9.24 µM]	-1%
Cc1ccc(C(=O)OCC(=O)Nc2c(C)n(C)n(-c3ccccc3)c2=O)cc1[N+](=O)[O-]	6%	6%	i	i	3%	-20%
COCc1cc([C@@H]2C[C@H]3CN(c4ccccc4)C(=O)[C@]34CCCN24)ccc1OC	0%	-10%	i	i	11%	1%
CCn1c(C)nc2cc(C(=O)N/N=C/c3ccc(O)c(O)c3O)ccc21	-13%	24%	i	i	-13%	-2%
CSCCC(NC(=O)COc1ccccc1)C(=O)N(C)Cc1c(F)cccc1Cl (centres undefined)	-4%	.	?	i	-6%	.
O=C(N/N=C/c1ccc(Cl)cc1Cl)c1cccc(N2CCCC2=O)c1	-8%	-5%	i	i	-4%	-102%
CCOc1ccc(C(=O)N/N=C/c2cc([N+](=O)[O-])cs2)cc1	-2%	5%	i	i	-4%	4%
O=C(c1c[nH]c(C(=O)C(Cl)(Cl)Cl)c1)c1ccc(F)cc1Cl	26µM*	9%	i	i	-13%	26%
O=C(NCc1ccc(Cl)c(Cl)c1)c1cc(C2CCCCN2C(=O)c2ccccc2)on1 (centres undefined)	-14%	.	?	?	-5%	.
CC1CC(C)CN(C(=O)C2CCN(C(=O)Nc3ccccc3)CC2)C1 (centres undefined)	-6%	4%	21µM*	i	-11%	6%
CC(=O)c1ccc(Nc2nc(C(N)Cc3ccc(C(F)(F)F)cc3)cs2)cc1 (centres undefined)	?	.	12µM*	?	?	.
O=C(CCS(=O)(=O)c1cccc2nonc12)N1CCN(c2ccc(F)cc2)CC1	2%	30%	23µM*	i	13%	-3%
Cc1ccc(C)c(C(=O)COc2ccccc2[N+](=O)[O-])c1	?	?	i	i	-1%	?
Cc1cc2nn(-c3ccc(F)cc3)nc2cc1N	-18%	21µM*	i	i	-22%	21µM*
COc1ccc(C(=O)COC(=O)c2cc(C)no2)c(OC)c1	15%	0%	?	i	1%[9.24 µM]	3%
